Measured values reported in the supplement of paper PMC6555819.

Tests used:
Experiment in all cases: PBM binding z-score (relative to random genomic background probes); higher = stronger binding; sequences stand for … in GC…GCGATTGACAGCGTAGAATGAAGG
[1] = tested on: FXR:RXRa (NR concentration 270 nM, RXRa partner concentration 90 nM)
Procedure, shortened: (§1)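 Ligand-free nuclear receptor dimers were applied to custom Agilent 4×180K protein-binding microarrays whose double-stranded probes carried direct-repeat seeds, single-nucleotide variants, half-site ablations and random human genomic background sequences in 34-nt variable regions. Incubation lasted 1 h. Binding z-scores were computed against the random background probes from regression-normalized fluorescence.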

[2] = tested on: LXRa:RXRa (NR concentration 270 nM, RXRa partner concentration 90 nM)
Procedure, shortened: as §1

[3] = tested on: LXRa homodimer (NR concentration 270 nM)
Procedure, shortened: as §1

[4] = tested on: LXRb homodimer (NR concentration 270 nM)
Procedure, shortened: as §1

[5] = tested on: PPARa:RXRa (NR concentration 270 nM, RXRa partner concentration 90 nM)
Procedure, shortened: as §1

[6] = tested on: PPARg:RXRa (NR concentration 180 nM, RXRa partner concentration 90 nM)
Procedure, shortened: as §1

[7] = tested on: PPARg:RXRa 270nM:90nM, anti-RXR (NR concentration 270 nM, RXRa partner concentration 90 nM)
Procedure, shortened: as §1

[8] = tested on: PPARg:RXRa 30nM:10nM, anti-RXR (NR concentration 30 nM, RXRa partner concentration 10 nM)
Procedure, shortened: as §1

[9] = tested on: PPARg:RXRa 90nM:30nM, anti-RXR (NR concentration 90 nM, RXRa partner concentration 30 nM)
Procedure, shortened: as §1

[10] = tested on: LXRb:RXRa (NR concentration 270 nM, RXRa partner concentration 90 nM)
Procedure, shortened: as §1

Sequence	PBM binding z-score [1]	PBM binding z-score [2]	PBM binding z-score [3]	PBM binding z-score [4]	PBM binding z-score [5]	PBM binding z-score [6]	PBM binding z-score [7]	PBM binding z-score [8]	PBM binding z-score [9]	PBM binding z-score [10]
GCTTACGGGTCAAAAGTTATAGCATGAATAGAAT	5.09	3.43	0.0533	0.409	5.64	6.49	6.55	4.03	6.2	
TCGAGTAGCTTACGGGGGCATTCAGGGATGAAGA	1.64	1.5	0.141		2.12		2.1	2.18	2.37	3.47
AGTCAAAGTTCACTAGGTTACGTAAGATTCAGCT	4.92	5.44	3.95	1.5	4.85	7.41	6.74	4.4	5.88	
CACACTAGGTCAAAGGTCAAAGTCGAGCCAACCA	8.41	7.68	6.65	3.73	7.75	13.9	11.2	14	14	
CTTAGTTGGTCAGGAGGTCACACACCGGATATGA	3.89	3.72	2.38	0.947	4.35	4.41	4.69	2.41	4.39	
AGAATGGGGTTATTAAGATCAGGGAATTGCGGTC	3.03	2.77	0.597	2.14	4.48	3.31	3.5	1.26	2.65	
ATGGAAAGGTCGTGAGGTGAGTATACAGAAAGGC	5.97	4.01	0.412	1.01	5.3	4.74	4.66	1.89	3.12	
TATACAGGATCAAAGGCCAGAGTACGAATGTCGA	0.361	0.271	-0.0452	0.483	1.33	2.37	3.11	1.85	2.92	
CAAACTAGGCCAAGGTCAAAGTCGGTTTGTGCCA	4.09	3.76	2.16	0.128	4.79	6.27	6.01	3.89	5.74	
ACTAGTTGGTCAGCTGAGGTAACACACAATTCGG	1.15	-0.066	0.00608	0.472	0.41	0.76	0.156	0.214	-0.00453	
CCTACTGGGCCACTCAGAGGTCATTGATCATATG	2.81	4.09	4.52	0.238	3.98	3.57	3.49	1.52	2.96	
ACTCGGAGGACAAAGGTCAGAACTACGCCAGTGA	3.87	4.07	1.47	1.03	4.61	7.34	7.11	4.87	7.69	
ATCGAAAGGTCGTGAGGTGAGTTTACAGAAAGGC	5.54	4.05	0.339	0.313	5.21	4	4.18	1.98	3.05	
ACTCGGGGGACAAAGGTCAGAGCTACGCCAGTGA	5.78	5.7	2.14	5.96	6.14	9.31	8.33	8.12	9.68	
ACTTACGGGTCAACGACGTTATAGCACGCGTATA	6.03	3.91	0.144	0.83	5.66	5.3	5.09	1.83	3.59	
